{
  "source": "the supplement of paper PMC4237247",
  "note": "Where a name gives a salt, the structure may show the parent alone.",
  "data": [
    {"system": "HeLa", "assay": "percent cells in G1 phase; higher = more G1 arrest", "conditions": "10 µM; 20 h", "method": "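HTS of 79,827 drug-like compounds at 10 uM. HeLa cells in 384-well plates were treated for 20 h, fixed, stained with Vybrant DyeCycle Green and scanned on an Acumen eX3 cytometer to give per-well cell cycle profiles (% cells in each phase). The plate Z' was 0.51. Only hits are listed: G1 hits >4 SD and S hits >5 SD from the mean.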", "units": {"percent cells in G1 phase": "%"}, "values": [
      {"smiles": "Nc1ccn([C@H]2CC[C@@H](CO)O2)c(=O)n1", "note": "[Zalcitabine] (hit class: S-phase inhibitor)", "percent cells in G1 phase": 45.1},
      {"smiles": "Cc1cc(N2CCCCC2)c(F)cc1[N+](=O)[O-]", "note": "(hit class: S-phase inhibitor)", "percent cells in G1 phase": 44.7},
      {"smiles": "COc1ccc(C(=O)c2coc3ccc(OC)cc3c2=O)cc1", "note": "(hit class: G1-phase inhibitor)", "percent cells in G1 phase": 70.5},
      {"smiles": "c1ccc2c(c1)Nc1nc3ccccc3nc1O2", "note": "(hit class: G1-phase inhibitor)", "percent cells in G1 phase": 70.5},
      {"smiles": "CCN(CC)Cc1c(O)ccc2c(=O)c(-c3ccccc3)coc12", "note": "(hit class: S-phase inhibitor)", "percent cells in G1 phase": 55.9},
      {"smiles": "COc1[nH]c2ccccc2c1C=NO", "note": "(hit class: S-phase inhibitor)", "percent cells in G1 phase": 59.4},
      {"smiles": "C[C@@H]1CCC[C@H](C)N1NC(=O)c1ccc(Cl)c(S(N)(=O)=O)c1", "note": "[Clopamide] (hit class: G1-phase inhibitor)", "percent cells in G1 phase": 70.5},
      {"smiles": "CC(=O)C1=C(O)C(=O)N(CC(=O)O)C1c1ccccc1F", "note": "(configuration not stated) (hit class: S-phase inhibitor)", "percent cells in G1 phase": 61.1},
      {"smiles": "COc1ccc(CSc2nncn2N)cc1", "note": "(hit class: S-phase inhibitor)", "percent cells in G1 phase": 61.4},
      {"smiles": "O=C1c2c(O)ccc(O)c2C(=O)c2c(NCCNCCO)ccc(NCCNCCO)c21", "note": "[Mitoxantrone dihydrochloride] (hit class: G1-phase inhibitor)", "percent cells in G1 phase": 70},
      {"smiles": "Cc1cc([N+](=O)[O-])ccc1NCc1ccc(F)c(F)c1", "note": "(hit class: G1-phase inhibitor)", "percent cells in G1 phase": 69.8},
      {"smiles": "CC[C@@H](C(=O)[C@@H](C)[C@@H](O)[C@H](C)CCc1ccc(C)c(O)c1C(=O)O)[C@H]1O[C@](CC)([C@H]2CC[C@](O)(CC)[C@H](C)O2)C[C@@H]1C", "note": "[Lasalocid sodium salt] (hit class: G1-phase inhibitor)", "percent cells in G1 phase": 73.9},
      {"smiles": "Cc1ccc(-c2cc(-c3ccccc3Cl)[nH]n2)c(O)c1", "note": "(hit class: G1-phase inhibitor)", "percent cells in G1 phase": 69.2},
      {"smiles": "COc1c(C)c2c(c(O)c1C/C=C(\\C)CCC(=O)O)C(=O)OC2", "note": "[Mycophenolic acid] (hit class: S-phase inhibitor)", "percent cells in G1 phase": 39},
      {"smiles": "C[C@@H]1C[C@H]2[C@@H]3C[C@H](F)C4=CC(=O)C=C[C@]4(C)[C@@]3(Cl)[C@@H](O)C[C@]2(C)[C@H]1C(=O)COC(=O)C(C)(C)C", "note": "[Clocortolone pivalate] (hit class: S-phase inhibitor)", "percent cells in G1 phase": 43.2},
      {"smiles": "Cn1c(SCc2ccccc2)nc2ccccc2c1=O", "note": "(hit class: S-phase inhibitor)", "percent cells in G1 phase": 60},
      {"smiles": "O=C(COc1ccc(Cl)cc1)NC(Cc1c[nH]c2ccccc12)C(=O)O", "note": "(configuration not stated) (hit class: G1-phase inhibitor)", "percent cells in G1 phase": 69}
    ]}
  ]
}
